Source: PubChem BioAssay
Several values for one entry are separate records, joined by “and”; a condition that tells them apart may be missing. Identical values can stand only once. More than one record can exist for a structure, and the calls need not agree. Activity calls are given as the source filed them. Unless noted, the rule behind the calls is not given here.

What was measured:
[1] = resazurin metabolic signal in HepG2 cells – cell-based, resazurin fluorescence, 24 h, PK04 Diversity Set, profiling panel (AID 1172); conditions: HepG2 viability, higher = more signal
[2] = budding yeast growth changes without added modifier – OD600, strain BY4716, 24 h, basal condition, primary screen (AID 1173); conditions: S. cerevisiae BY4716 growth, OD600, 24 h; higher = more signal, called active from +8 up or from −8 down
[3] = viability profiling in MM1S myeloma cells – cell-based, resazurin fluorescence, basal, 24 h, PK04 Diversity Set, profiling panel (AID 1174); conditions: higher = more signal, called active from +8 up or from −8 down;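 note: MM1S multiple myeloma cell line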
[4] = molecular target: Dihydroorotate dehydrogenase (quinone), mitochondrial (Plasmodium falciparum (isolate 3D7)) (UniProt Q08210); experiment: inhibition of P. falciparum DHODH – biochemical, C-terminal His tag, absorbance 600 nm, primary screen (AID 1175); conditions: PfDHODH enzyme, DCIP absorbance 600 nm; higher = more signal, called active from +8 up or from −8 down;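 note: recombinant parasite enzyme with a five histidine tag at its C terminus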
[5] = inhibition of PAO1 biofilm formation – strain PAO1, LB-PBS medium, absorbance 600 nm, primary screen (AID 1176); conditions: P. aeruginosa PAO1 growth/biofilm, A600, 12 h; higher = more signal
[6] = growth modulation of vineyard yeast isolate – strain RM11-1a, OD600, basal, 24 h, primary screen (AID 1177);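 note: cultures grown under basal conditions with no added stressor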; conditions: S. cerevisiae RM11-1a growth, OD600, 24 h; higher = more signal, called active from +8 up or from −8 down
[7] = growth of efflux-deficient E. coli DRC39 – strain DRC39, OD650, 24 h, E. coli filamentation inducers, primary screen (AID 1178);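 note: growth measured as culture turbidity by optical density at 650 nm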; conditions: E. coli DRC39 acrAB, higher = more signal, called active from +8 up or from −8 down
[8] = growth of efflux-deficient E. coli DRC39 – strain DRC39, OD650, 48 h, E. coli filamentation inducers, primary screen (AID 1179);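 note: screen aims at cell division blockers that make cells filament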; conditions: E. coli DRC39 delta-acrAB growth, higher = more signal, called active from +8 up or from −8 down
[9] = viability profiling in RPMI8226 myeloma cells – cell-based, resazurin fluorescence, basal, 24 h, PK04 Diversity Set, profiling panel (AID 1180); conditions: higher = more signal;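 note: RPMI8826 multiple myeloma cell line at 5000 cells per well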
[10] = molecular target: E3 ubiquitin-protein ligase XIAP (Homo sapiens) (UniProt P98170); experiment: small molecules binding XIAP protein – biophysical, small-molecule microarray, fluorescence 635 nm, primary screen (AID 1181); conditions: higher = more signal;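 note: score merges 667 nm emission and signal to noise over triplicate slides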
[11] = tested on: XIP peptide (Xip251-270) binding; experiment: XIP fragment 251-270 binding compounds – biochemical, small-molecule microarray, fluorescence 635/667 nm, 0.1 µg/mL protein, primary screen (AID 1182); conditions: fluorescent protein binding, 635 nm, higher = more signal, called active from +8 up or from −8 down
[12] = tested on: XIP peptide (Xip251-270); experiment: compounds binding XIP fragment 251-270 – biochemical, small-molecule microarray, fluorescence 635/667 nm, 0.5 µg/mL protein, primary screen (AID 1183); conditions: fluorescence 635 nm, higher = more signal
[13] = blood-stage malaria parasite viability loss – strain 3D7, DAPI fluorescence, 100 nL, primary screen (AID 1184);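 note: parasites grown inside human red blood cells in medium with human serum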; conditions: P. falciparum 3D7 growth, 3 d, higher = more signal
[14] = molecular target: Homeobox protein Hox-A13 (Mus musculus) (UniProt Q62424); experiment: disruptors of Hoxa13 oligonucleotide interaction – biochemical, fluorescence polarization, labeled oligonucleotide, primary screen (AID 1185); conditions: Hoxa13:DNA binding, 15 min, higher = more signal, called active from +8 up or from −8 down
[15] = blockers of DNA damage checkpoint Chk1 activation – imaging, HeLa, hydroxyurea, phospho-Chk1 antibody, percent positive cells, primary screen (AID 1186); conditions: hydroxyurea-induced phospho-Chk1 immunofluorescence imaging, higher = more signal
[16] = blockers of DNA damage checkpoint Chk1 activation – imaging, HeLa, hydroxyurea, phospho-Chk1 nuclear intensity, primary screen (AID 1187); conditions: hydroxyurea-induced phospho-Chk1 immunofluorescence imaging, higher = more signal

Dihydroorotate dehydrogenase (quinone), mitochondrial (Plasmodium falciparum (isolate 3D7)), sequence (Q08210 whole entry, looked up): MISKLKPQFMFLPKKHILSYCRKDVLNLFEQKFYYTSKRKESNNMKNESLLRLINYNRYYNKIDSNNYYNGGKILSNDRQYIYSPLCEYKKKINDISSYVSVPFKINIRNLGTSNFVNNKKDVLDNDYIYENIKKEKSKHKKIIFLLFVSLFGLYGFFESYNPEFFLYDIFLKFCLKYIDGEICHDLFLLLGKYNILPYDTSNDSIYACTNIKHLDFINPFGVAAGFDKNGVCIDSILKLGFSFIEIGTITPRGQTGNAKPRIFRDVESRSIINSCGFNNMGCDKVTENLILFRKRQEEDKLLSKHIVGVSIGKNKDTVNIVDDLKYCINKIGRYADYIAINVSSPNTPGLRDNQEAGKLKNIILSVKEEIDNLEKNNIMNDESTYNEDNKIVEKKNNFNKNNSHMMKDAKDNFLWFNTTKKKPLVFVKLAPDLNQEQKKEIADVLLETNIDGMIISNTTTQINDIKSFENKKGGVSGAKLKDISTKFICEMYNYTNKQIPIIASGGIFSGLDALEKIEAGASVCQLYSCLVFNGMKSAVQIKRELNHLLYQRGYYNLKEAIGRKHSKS
E3 ubiquitin-protein ligase XIAP (Homo sapiens), sequence (P98170 whole entry, looked up, the tested form may be a part): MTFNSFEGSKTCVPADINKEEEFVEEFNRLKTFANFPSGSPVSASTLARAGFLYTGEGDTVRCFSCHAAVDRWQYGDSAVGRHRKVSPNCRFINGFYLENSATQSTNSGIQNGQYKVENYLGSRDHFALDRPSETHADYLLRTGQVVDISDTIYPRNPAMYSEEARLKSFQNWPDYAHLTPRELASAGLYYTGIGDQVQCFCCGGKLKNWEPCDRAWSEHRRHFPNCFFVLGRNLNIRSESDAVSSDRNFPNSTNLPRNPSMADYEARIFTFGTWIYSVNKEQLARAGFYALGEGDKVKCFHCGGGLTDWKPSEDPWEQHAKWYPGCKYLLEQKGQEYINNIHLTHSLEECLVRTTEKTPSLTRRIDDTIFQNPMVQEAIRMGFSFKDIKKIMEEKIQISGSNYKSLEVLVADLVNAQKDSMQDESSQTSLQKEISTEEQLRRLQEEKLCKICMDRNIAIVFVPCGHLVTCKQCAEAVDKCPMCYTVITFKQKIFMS
Homeobox protein Hox-A13 (Mus musculus), sequence (Q62424 whole entry, looked up): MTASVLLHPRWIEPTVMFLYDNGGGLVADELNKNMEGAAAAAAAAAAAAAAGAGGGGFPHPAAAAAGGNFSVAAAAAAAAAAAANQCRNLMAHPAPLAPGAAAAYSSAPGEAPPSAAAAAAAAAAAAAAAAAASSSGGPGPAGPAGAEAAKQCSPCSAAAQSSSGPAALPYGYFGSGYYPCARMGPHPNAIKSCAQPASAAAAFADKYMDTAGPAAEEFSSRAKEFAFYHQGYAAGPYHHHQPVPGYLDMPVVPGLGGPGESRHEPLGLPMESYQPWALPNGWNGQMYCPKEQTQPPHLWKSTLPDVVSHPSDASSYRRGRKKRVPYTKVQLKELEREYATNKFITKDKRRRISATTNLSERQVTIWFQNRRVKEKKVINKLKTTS

## C=CCN(CCCC)C(=O)C1N(CCCCCCO)C(=O)C2C(C(=O)O)C3C=CC21O3 (stereo not drawn)
[1]
  z-score: 0.063 and -0.938
[2]
  z-score: 0.569 (inactive) and 0.411 (inactive)
[3]
  z-score: -0.76 (inactive) and -0.768 (inactive)
[4]
  composite z-score: -0.669 (inactive) and -0.0254 (inactive)
[5]
  z-score: 0.109 (inactive) and -0.388 (inactive)
[6]
  z-score: -0.751 (inactive) and -0.681 (inactive)
[7]
  z-score: 0.03 (inactive) and -0.0327 (inactive)
[8]
  z-score: -0.146 (inactive) and -0.105 (inactive)
[9]
  z-score: -0.704 and -0.992
[10]
  composite z-score: -0.124 and 0.18
[11]
  composite z-score: -0.489 (inactive) and -0.198 (inactive)
[12]
  composite z-score: -0.838 and -0.558
[13]
  z-score: 1.51 and 1.68
[14]
  z-score: -0.284 (inactive) and -0.72 (inactive)
[15]
  z-score: 0.527 (inactive) and 1.03 (inactive)
[16]
  z-score: 0.977 (inactive) and 1.09 (inactive)

## CC(C)[Si]1(C(C)C)OCc2cc(CCCc3cc4c(c(CCc5ccccc5)n3)[Si](C(C)C)(C(C)C)OC4)nc(CCc3ccccc3)c21
[1]
  z-score: 0.926 and -0.531
[2]
  z-score: -15.4 (active) and 0.852 (inactive)
[3]
  z-score: -0.78 (inactive) and -0.186 (inactive)
[4]
  composite z-score: -0.351 (inactive) and 0.681 (inactive)
[5]
  z-score: 0.35 (inactive)
[6]
  z-score: -0.656 (inactive) and 0.13 (inactive)
[7]
  z-score: 1.87 (inactive) and -0.184 (inactive)
[8]
  z-score: 1.19 (inactive) and -0.0698 (inactive)
[9]
  z-score: 0.583 and -1.16
[10]
  composite z-score: -0.0095 and -0.111
[11]
  composite z-score: -0.189 (inactive) and -0.0317 (inactive)
[12]
  composite z-score: -1.31 and -0.189
[13]
  z-score: 0.0742 and 1.55
[14]
  z-score: -1.38 (inactive) and -0.138 (inactive)
[15]
  z-score: -0.72 (inactive) and 0.618 (inactive)
[16]
  z-score: -0.625 (inactive) and -0.0158 (inactive)

## C=CCN(C(=O)C1N(C(C)(C)CO)C(=O)C2C(C(=O)O)C3C=CC21O3)C(C)(C)C (stereo not drawn)
[1]
  z-score: -0.724 and -0.381
[2]
  z-score: 1 (inactive) and 0.053 (inactive)
[3]
  z-score: -0.638 (inactive) and 0.113 (inactive)
[4]
  composite z-score: 1.3 (inactive) and -0.307 (inactive)
[5]
  z-score: -0.456 (inactive) and 0.109 (inactive)
[6]
  z-score: 1.16 (inactive) and 1.25 (inactive)
[7]
  z-score: -0.706 (inactive) and 0.32 (inactive)
[8]
  z-score: -0.687 (inactive) and 0.356 (inactive)
[9]
  z-score: -0.319 and -0.0012
[10]
  composite z-score: -0.326 and -0.212
[11]
  composite z-score: -0.651 (inactive) and 0.11 (inactive)
[12]
  composite z-score: -0.901 and -0.924
[13]
  z-score: 0.214 and -0.208
[14]
  z-score: -1.11 (inactive) and 0.241 (inactive)
[15]
  z-score: -0.518 (inactive) and 1.17 (inactive)
[16]
  z-score: -0.112 (inactive) and 0.674 (inactive)

## C=CCN(C(=O)C1N(c2c(Cl)cccc2CO)C(=O)C2C(C(=O)O)C3C=CC21O3)c1ccc(OC)cc1 (stereo not drawn)
[1]
  z-score: -0.48 and 0.737
[2]
  z-score: -0.566 (inactive) and -0.241 (inactive)
[3]
  z-score: -1.03 (inactive) and 0.874 (inactive)
[4]
  composite z-score: -0.394 (inactive) and -0.0226 (inactive)
[5]
  z-score: -0.137 (inactive) and -0.428 (inactive)
[6]
  z-score: 0.344 (inactive) and -1.83 (inactive)
[7]
  z-score: -0.237 (inactive) and 1.79 (inactive)
[8]
  z-score: -0.293 (inactive) and 1.93 (inactive)
[9]
  z-score: -0.509 and 1.06
[10]
  composite z-score: 0.281 and -0.152
[11]
  composite z-score: -0.241 (inactive) and -0.23 (inactive)
[12]
  composite z-score: 0.74 and 0.312
[13]
  z-score: -0.927 and 0.408
[14]
  z-score: -1.96 (inactive) and 0.908 (inactive)
[15]
  z-score: -0.6 (inactive) and -1.27 (inactive)
[16]
  z-score: 0.0631 (inactive) and -0.682 (inactive)

## C=C[C@@H](OC)[C@H](O)c1ccc(OC)c(O)c1
[1]
  z-score: -0.246 and 0.49
[2]
  z-score: -1.28 (inactive) and -1.67 (inactive)
[3]
  z-score: -0.72 (inactive) and 0.989 (inactive)
[4]
  composite z-score: 0.229 (inactive) and -0.344 (inactive)
[5]
  z-score: 0.152 (inactive)
[6]
  z-score: 0.119 (inactive) and -1.5 (inactive)
[7]
  z-score: -0.0985 (inactive) and 1.78 (inactive)
[8]
  z-score: -0.489 (inactive) and 1.38 (inactive)
[9]
  z-score: -1.04 and 0.51
[10]
  composite z-score: -0.319 and -0.148
[11]
  composite z-score: 0.263 (inactive) and -0.18 (inactive)
[12]
  composite z-score: -0.531 and -1.37
[13]
  z-score: -0.151 and -0.337
[14]
  z-score: -0.828 (inactive) and 0.853 (inactive)
[15]
  z-score: 0.719 (inactive) and -0.433 (inactive)
[16]
  z-score: -0.0654 (inactive) and 0.0937 (inactive)

## C=CCN(CCCC)C(=O)C1N(c2ccc(CCO)cc2)C(=O)C2C(C(=O)O)C3C=CC21O3 (stereo not drawn)
[1]
  z-score: 0.533 and -0.912
[2]
  z-score: -0.539 (inactive) and -0.275 (inactive)
[3]
  z-score: -0.217 (inactive) and -0.801 (inactive)
[4]
  composite z-score: -0.51 (inactive) and -1.02 (inactive)
[5]
  z-score: 0.633 (inactive) and 0.276 (inactive)
[6]
  z-score: -0.639 (inactive) and 0.159 (inactive)
[7]
  z-score: 0.227 (inactive) and 0.473 (inactive)
[8]
  z-score: -0.248 (inactive) and 0.25 (inactive)
[9]
  z-score: -0.0068 and 0.0215
[10]
  composite z-score: -0.53 and 0.0871
[11]
  composite z-score: -1.72 (inactive) and -1.1 (inactive)
[12]
  composite z-score: 0.261 and -0.728
[13]
  z-score: 0.224 and -1.45
[14]
  z-score: -1.03 (inactive) and -0.448 (inactive)
[15]
  z-score: 0.147 (inactive) and -0.608 (inactive)
[16]
  z-score: -0.173 (inactive) and -0.502 (inactive)

## C=CCN(Cc1ccccc1)C(=O)C1N(c2c(Cl)cccc2CO)C(=O)C2C(C(=O)O)C3C=CC21O3 (stereo not drawn)
[1]
  z-score: 0.753 and -0.367
[2]
  z-score: -2.14 (inactive) and -0.245 (inactive)
[3]
  z-score: 1.33 (inactive) and -0.324 (inactive)
[4]
  composite z-score: -0.33 (inactive) and 0.994 (inactive)
[5]
  z-score: -0.236 (inactive) and -0.329 (inactive)
[6]
  z-score: -3.44 (inactive) and 0.92 (inactive)
[7]
  z-score: 2.24 (inactive) and -0.745 (inactive)
[8]
  z-score: 2.55 (inactive) and -0.89 (inactive)
[9]
  z-score: 0.565 and -0.662
[10]
  composite z-score: 0.0379 and -0.051
[11]
  composite z-score: 0.297 (inactive) and -0.407 (inactive)
[12]
  composite z-score: -2.24 and -0.403
[13]
  z-score: -0.0029 and -1.42
[14]
  z-score: 0.428 (inactive) and -1.12 (inactive)
[15]
  z-score: -0.544 (inactive) and -0.696 (inactive)
[16]
  z-score: -0.649 (inactive) and -0.167 (inactive)

## CCCCN1CC=CC23O[C@@H]4C=CCCOC(=O)C4[C@H]2C(=O)N(C(C)CO)[C@@H]3C1=O (stereo partly drawn)
[1]
  z-score: 0.169 and -0.388
[2]
  z-score: -0.288 (inactive) and 1.12 (inactive)
[3]
  z-score: -0.201 (inactive) and -0.715 (inactive)
[4]
  composite z-score: -0.755 (inactive) and -2.42 (inactive)
[5]
  z-score: 0.329 (inactive) and 0.137 (inactive)
[6]
  z-score: -0.891 (inactive) and 1.05 (inactive)
[7]
  z-score: 0.0926 (inactive) and -0.474 (inactive)
[8]
  z-score: -0.25 (inactive) and -0.564 (inactive)
[9]
  z-score: -0.157 and -0.53
[10]
  composite z-score: -0.0062 and 0.744
[11]
  composite z-score: -0.0981 (inactive) and -0.455 (inactive)
[12]
  composite z-score: -0.41 and -0.585
[13]
  z-score: 0.0728 and -0.271
[14]
  z-score: -5.84 (inactive) and -4.77 (inactive)
[15]
  z-score: 0.34 (inactive) and -0.204 (inactive)
[16]
  z-score: 0.293 (inactive) and -0.258 (inactive)
